Measurements as given in PubChem BioAssay (Tox21).
Inconclusive results are not listed. Active and inactive are the calls of the source. Unless noted, the call rests on the fitted dose curve; in most records, active means well fitted curve in the direction sought with a large enough effect in the repeat runs; inconclusive means weak or mixed curves; inactive means no such curve, though single readings can be large; an effect the other way counts as inactive or inconclusive.

How the values were obtained:
[1] = qHTS assay to test for compound auto fluorescence at 535 nm (green) in HEK293 cells (AID 720680)
[2] = qHTS assay to test for compound auto fluorescence at 460 nm (blue) in HEK293 cell free culture (AID 720681)
Summary of the method: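 Compounds were added to cell-free DMEM with 10% FBS and fluorescence read directly. The blue channel used 405 nm excitation and 460 nm emission, with triamterene as the reference fluorophore.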

[3] = qHTS assay to test for compound auto fluorescence at 535 nm (green) in HEK293 cell free culture (AID 720682)
Summary of the method: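 Intrinsic compound fluorescence is measured in culture medium containing 10% FBS, with excitation at 485 nm and detection at 535 nm, referenced to fluorescein.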

[4] = qHTS assay to test for compound auto fluorescence at 590 nm (red) in HEK293 cell free culture (AID 720683)
Summary of the method: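 Cell-free wells of DMEM with 10% FBS received compound, and intrinsic fluorescence was read at excitation/emission 540/590 nm. Values expressed as equivalence to Rose Bengal sodium.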

[5] = qHTS assay to test for compound auto fluorescence at 590 nm (red) in HepG2 cell free culture (AID 720684)
Summary of the method: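 Auto fluorescence equivalency versus Rose Bengal sodium, red channel Ex/Em 540/590 nm; compounds in cell-free MEM/10% FBS; DMSO vehicle control.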

[6] = qHTS assay to test for compound auto fluorescence at 460 nm (blue) in HepG2 cell free culture (AID 720685)
Summary of the method: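 Cell-free plates of MEM plus 10% FBS received 23 nL compound or DMSO vehicle; blue-channel (405/460 nm) intensity scored against triamterene as reference fluorophore.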

[7] = qHTS assay to test for compound auto fluorescence at 535 nm (green) in HepG2 cell free culture (AID 720686)
[8] = qHTS assay to test for compound auto fluorescence at 460 nm (blue) in HepG2 cells (AID 720687)
Summary of the method: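 HepG2 cells in MEM with 10% FBS, attached overnight at 37 C, were exposed to compound or DMSO for 1 hr at 37 C, 5% CO2. Blue fluorescence was read at 405/460 nm, with triamterene as reference fluorophore.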

[9] = target: Glucocorticoid receptor (Homo sapiens) (UniProt P04150); test: qHTS assay to identify small molecule agonists of the glucocorticoid receptor (GR) signaling pathway (AID 720691; active means well fitted activation curve with a large enough effect in the signal ratio in the repeat runs, not every such curve was filed as active; the % refers to the signal ratio)
Summary of the method: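 Cells: GR-bla HeLa, endogenous GR with stably integrated GRE-beta-lactamase reporter. Treatment 18 h, 37 C, compounds delivered in DMSO. Detection via LiveBLAzer B/G FRET substrate, 2 h RT, fluorescence intensity.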

[10] = target: Glucocorticoid receptor (Homo sapiens) (UniProt P04150); test: qHTS assay to identify small molecule antagonists of the glucocorticoid receptor (GR) signaling pathway (AID 720692; active means well fitted inhibition curve with a large enough effect in the signal ratio in the repeat runs, not every such curve was filed as active; the % refers to the signal ratio)
Summary of the method: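 Quantitative HTS in antagonist format: HeLa cells expressing endogenous GR and a stably integrated GRE-bla reporter, stimulated with 5 nM dexamethasone (final) alongside test compounds for 18 h.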

[11] = qHTS assay to identify small molecule antagonists of the glucocorticoid receptor (GR) signaling pathway - cell viability counter screen (AID 720693); further: nearly all actives have a fitted effect of over 55% in size
[12] = qHTS assay for identifying genotoxic compounds that show differential cytotoxicity against isogenic chicken DT40 cell lines with known DNA damage response pathways - wild type cell line (AID 743012); further: nearly all actives have a fitted effect of over 60% in size; further: potency means the concentration at half of the fitted maximal effect
Summary of the method: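 Luminescent ATP viability signal (CellTiter-Glo, 30 min RT) recorded after wild type DT40 cells were incubated with compounds for 40 h at 37 C/5% CO2.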

[13] = qHTS assay to identify small molecule antagonists of the androgen receptor (AR) signaling pathway - cell viability counter screen (AID 743033; further: nearly all actives have a fitted effect of over 45% in size)
[14] = qHTS assay to identify small molecule antagonists of the androgen receptor (AR) signaling pathway using the MDA cell line - cell viability counter screen (AID 743041; further: nearly all actives have a fitted effect of over 45% in size)
Summary of the method: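 Compound exposure lasted 16 h at 37C in MDA-kb2 AR-luc cells stimulated with R1881. Protease-based CellTiter-Fluor reagent was applied for the final 30 min and fluorescence measured.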

[15] = qHTS assay to identify small molecule antagonists of the thyroid receptor (TR) signaling pathway - cell viability counter screen (AID 743064); further: nearly all actives have a fitted effect of over 50% in size; further: potency means the concentration at half of the fitted maximal effect
Summary of the method: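 Same-well viability check: GH3.TRE-Luc cells stimulated with 1 nM T3 alongside test compound for 23.5 h, followed by CellTiter-Fluor fluorescence.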

[16] = qHTS assay for identifying genotoxic compounds that show differential cytotoxicity against isogenic chicken DT40 cell lines with known DNA damage response pathways - Rad54/Ku70 mutant cell line (AID 743015); further: nearly all actives have a fitted effect of over 60% in size; further: potency means the concentration at half of the fitted maximal effect
[17] = target: Androgen receptor (Homo sapiens) (UniProt P10275); test: qHTS assay to identify small molecule agonists of the androgen receptor (AR) signaling pathway (AID 743036; active means well fitted activation curve with a large enough effect in the signal ratio in the repeat runs, with a control signal flat, not every such curve was filed as active; the % refers to the signal ratio)
Summary of the method: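 Agonist activity was scored by beta-lactamase reporter fluorescence in stably transfected HEK293 cells exposed to compounds for 16 h at 37C and 5% CO2. Substrate loading took 2 h at room temperature.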

[18] = target: Androgen receptor (Homo sapiens) (UniProt P10275); test: qHTS assay to identify small molecule agonists of the androgen receptor (AR) signaling pathway using the MDA cell line (AID 743040; further: nearly all actives have a fitted effect of over 20% in size)
Summary of the method: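 Testing was done with the MDA-kb2 AR-luc line, a human breast carcinoma stably transfected with MMTV-luciferase containing AR and GR response elements. Cells were exposed 16 h at 37C before ONE-Glo luminescence detection.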

[19] = qHTS assay for identifying genotoxic compounds that show differential cytotoxicity against isogenic chicken DT40 cell lines with known DNA damage response pathways - Rev3 mutant cell line (AID 743014); further: nearly all actives have a fitted effect of over 55% in size; further: potency means the concentration at half of the fitted maximal effect
[20] = qHTS assay to identify small molecule antagonists of the thyroid receptor (TR) signaling pathway (AID 743065); further: nearly all actives have a fitted effect of over 55% in size; further: potency means the concentration at half of the fitted maximal effect
Summary of the method: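 GH3.TRE-Luc rat pituitary cells (two TREs driving luciferase) were dosed with compound, then stimulated with 1 nM T3 (final) for 23.5 h at 37 C. ONE-Glo luminescence was the read-out, with CellTiter-Fluor fluorescence as the cytotoxicity counter-screen.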
On the % scale 0 is the no-effect control and ±100 the full control effect.

Androgen receptor (Homo sapiens), sequence (P10275 whole entry, looked up): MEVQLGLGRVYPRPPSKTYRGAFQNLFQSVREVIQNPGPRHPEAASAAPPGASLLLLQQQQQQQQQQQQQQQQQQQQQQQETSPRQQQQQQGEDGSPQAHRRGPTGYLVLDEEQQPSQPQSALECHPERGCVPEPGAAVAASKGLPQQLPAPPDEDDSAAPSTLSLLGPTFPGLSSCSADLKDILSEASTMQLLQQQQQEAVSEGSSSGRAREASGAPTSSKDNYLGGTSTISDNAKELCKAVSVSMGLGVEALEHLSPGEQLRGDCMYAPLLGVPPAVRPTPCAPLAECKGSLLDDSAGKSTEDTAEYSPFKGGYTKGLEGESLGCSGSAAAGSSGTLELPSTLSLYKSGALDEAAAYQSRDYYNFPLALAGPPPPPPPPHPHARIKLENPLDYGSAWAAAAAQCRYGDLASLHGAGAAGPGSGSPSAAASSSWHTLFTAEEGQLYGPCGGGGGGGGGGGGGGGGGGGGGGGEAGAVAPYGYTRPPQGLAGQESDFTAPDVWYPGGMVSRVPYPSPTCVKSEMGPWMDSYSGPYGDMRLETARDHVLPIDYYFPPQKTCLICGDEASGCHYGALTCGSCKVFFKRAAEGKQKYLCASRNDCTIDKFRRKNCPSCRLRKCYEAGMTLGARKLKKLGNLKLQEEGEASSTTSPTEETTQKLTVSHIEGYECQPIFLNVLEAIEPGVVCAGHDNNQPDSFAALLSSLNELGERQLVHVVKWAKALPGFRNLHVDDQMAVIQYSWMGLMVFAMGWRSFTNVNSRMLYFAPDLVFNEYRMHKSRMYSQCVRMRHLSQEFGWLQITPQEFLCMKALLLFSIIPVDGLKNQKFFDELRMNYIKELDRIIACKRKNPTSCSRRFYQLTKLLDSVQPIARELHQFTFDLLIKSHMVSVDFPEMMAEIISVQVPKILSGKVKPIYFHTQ
Glucocorticoid receptor (Homo sapiens), sequence (P04150 whole entry, looked up): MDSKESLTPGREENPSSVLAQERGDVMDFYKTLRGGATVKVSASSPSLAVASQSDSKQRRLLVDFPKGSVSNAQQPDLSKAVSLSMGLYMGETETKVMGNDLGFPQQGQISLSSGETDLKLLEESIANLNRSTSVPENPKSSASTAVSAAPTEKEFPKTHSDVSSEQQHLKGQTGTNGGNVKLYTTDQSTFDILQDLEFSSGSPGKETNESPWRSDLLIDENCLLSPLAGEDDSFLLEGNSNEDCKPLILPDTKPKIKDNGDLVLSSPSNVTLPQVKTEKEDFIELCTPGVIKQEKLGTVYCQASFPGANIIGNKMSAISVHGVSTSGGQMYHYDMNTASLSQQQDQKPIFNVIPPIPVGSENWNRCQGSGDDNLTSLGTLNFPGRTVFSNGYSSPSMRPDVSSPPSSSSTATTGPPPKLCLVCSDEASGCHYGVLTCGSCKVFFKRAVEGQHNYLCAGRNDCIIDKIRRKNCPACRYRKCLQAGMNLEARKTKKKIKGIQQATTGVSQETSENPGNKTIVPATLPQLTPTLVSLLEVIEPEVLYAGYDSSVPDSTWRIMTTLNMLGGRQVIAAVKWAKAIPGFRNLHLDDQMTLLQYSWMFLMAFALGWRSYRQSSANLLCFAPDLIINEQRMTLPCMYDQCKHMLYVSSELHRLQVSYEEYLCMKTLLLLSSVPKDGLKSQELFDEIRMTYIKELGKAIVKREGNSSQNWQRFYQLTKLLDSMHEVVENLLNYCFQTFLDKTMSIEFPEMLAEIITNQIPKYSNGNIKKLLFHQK

Cc1cccc(OCCOc2cccc(C)c2)c1
inactive: outcome [1] | Potency [2] | outcome [3] | outcome [4] | outcome [5] | Potency [6] | outcome [7] | Potency [8] | Potency [9] | Potency [10] | Potency [11] | Potency [12] | Potency [13] | Potency [14] | Potency [15]

CNCC[C@@H](Oc1ccccc1C)c1ccccc1
active: Potency [12] 16.8 µM | Potency [16] 29.8 µM
inactive: outcome [1] | Potency [2] | outcome [3] | outcome [4] | outcome [5] | Potency [6] | outcome [7] | Potency [8] | Potency [9] | Potency [10] | Potency [11] | Potency [13] | outcome [17] | Potency [18] | Potency [14]

CC(O)C1CCCCC1 (centres undefined)
inactive: outcome [1] | Potency [2] | outcome [3] | outcome [4] | outcome [5] | Potency [6] | outcome [7] | Potency [8] | Potency [9] | Potency [10] | Potency [11] | Potency [12] | Potency [19] | Potency [16] | Potency [14] | Potency [15] | Potency [20]

CCN(CCO)CCCC(C)Nc1ccnc2cc(Cl)ccc12 (centres undefined)
inactive: outcome [1] | Potency [2] | outcome [3] | outcome [4] | outcome [5] | Potency [6] | outcome [7] | Potency [8] | Potency [9] | Potency [10] | Potency [11] | Potency [13] | Potency [14] | Potency [15]
active: Potency [12] 29.8 µM | Potency [19] 23.7 µM

CN1CCN(C2=Nc3cc(Cl)ccc3Nc3ccccc32)CC1
active: Potency [12] 21.1 µM | Potency [19] 26.6 µM | Potency [16] 26.6 µM | Potency [15] 13.3 µM | Potency [20] 23.7 µM
inactive: outcome [1] | Potency [2] | outcome [3] | outcome [4] | outcome [5] | Potency [6] | outcome [7] | Potency [8] | Potency [9] | Potency [11] | Potency [14]

CCCCCCOC(=O)CCC
inactive: outcome [1] | Potency [2] | outcome [3] | outcome [4] | outcome [5] | Potency [6] | outcome [7] | Potency [8] | Potency [11] | Potency [12] | Potency [19] | Potency [16] | Potency [13] | Potency [14] | Potency [15]

CNS(=O)(=O)Cc1ccc2[nH]cc(CCN(C)C)c2c1
inactive: outcome [1] | Potency [2] | outcome [3] | outcome [4] | outcome [5] | Potency [6] | outcome [7] | Potency [8] | Potency [9] | Potency [11] | Potency [12] | Potency [19] | Potency [16] | Potency [14] | Potency [15] | Potency [20]

CCCCCOC(=O)c1ccc(O)cc1
active: Potency [16] 61.9 µM
inactive: outcome [1] | Potency [2] | outcome [3] | outcome [4] | outcome [5] | Potency [6] | outcome [7] | Potency [8] | Potency [9] | Potency [11] | Potency [13] | Potency [14] | Potency [15]

CCN(CC)C(C)=O
inactive: outcome [1] | Potency [2] | outcome [3] | outcome [4] | outcome [5] | Potency [6] | outcome [7] | Potency [8] | Potency [11] | Potency [12] | Potency [19] | Potency [16] | Potency [13] | Potency [14] | Potency [15] | Potency [20]

O=C(Cl)c1c(Cl)cccc1Cl
inactive: outcome [1] | Potency [2] | outcome [3] | outcome [4] | outcome [5] | Potency [6] | outcome [7] | Potency [8] | Potency [9] | Potency [11] | Potency [12] | Potency [19] | Potency [16] | Potency [14]

Oc1ccc2c(c1)OCO2
active: Potency [12] 54 µM | Potency [19] 54 µM
inactive: outcome [1] | Potency [2] | outcome [3] | outcome [4] | outcome [5] | Potency [6] | outcome [7] | Potency [8] | Potency [9] | Potency [11] | Potency [13] | Potency [14] | Potency [15]

Cc1ccc2c(ccc3ccccc32)c1
inactive: outcome [1] | Potency [2] | outcome [3] | outcome [4] | outcome [5] | Potency [6] | outcome [7] | Potency [8] | Potency [11] | Potency [12] | Potency [19] | Potency [16] | Potency [13]

N[C@H]1C(O)O[C@H](CO)[C@H](O)[C@@H]1O (some centres undefined)
inactive: outcome [1] | Potency [2] | outcome [3] | outcome [4] | outcome [5] | Potency [6] | outcome [7] | Potency [8] | Potency [11] | Potency [12] | Potency [19] | Potency [16] | Potency [13] | outcome [17] | Potency [18] | Potency [14] | Potency [15]

O=C(O)COC(=O)Cc1ccccc1Nc1c(Cl)cccc1Cl
inactive: fluorescence, % of fluorescein [1] 0.0784% [at 18.6 µM] | fluorescence, % of fluorescent control [2] 0.0686% [at 18.6 µM] | activity change [3] 0.0139% [at 18.6 µM] | fluorescence, % of fluorescent control [4] -0.172% [at 18.6 µM] | fluorescence, % of Rose Bengal [5] -0.0238% [at 18.6 µM] | fluorescence, % of fluorescent control [6] 0.0872% [at 18.6 µM] | fluorescence, % of fluorescein control [7] 0.0255% [at 18.6 µM] | fluorescence, % of fluorescent control [8] 0.0219% [at 18.6 µM] | Potency [11] | Potency [12] | Potency [19] | Potency [16] | Potency [13] | outcome [17] | Potency [18] | Potency [14] | Potency [15]

NC1CCN(c2nc3c(cc2F)c(=O)c(C(=O)O)cn3-c2ccc(F)cc2F)C1 (centres undefined)
inactive: outcome [1] | Potency [2] | outcome [3] | outcome [4] | outcome [5] | Potency [6] | outcome [7] | Potency [8] | Potency [9] | Potency [11] | Potency [14] | Potency [15]
active: Potency [12] 10.6 µM | Potency [19] 13.3 µM | Potency [16] 18.8 µM | Potency [20] 23.7 µM
